Reference: PubChem BioAssay (NCATS)
A number with no mark means an inactive call. For some of these results: Potency and affinity values are given separately. Calls of active or inactive are those of the source. No rule for the calls is given here.

Assays:
[1] = Ebola virus entry assay, green fluorescence channel
[2] = Ebola virus entry assay, blue channel fluorescence
[3] = Ebola virus entry assay, ratio channel
[4] = Ebola virus entry assay, reporter ratio channel; Channel type: primary
[5] = Ebola virus entry assay, blue channel (ratio component)
For efficacy in this document: 0% is about no effect.

Row | SMILES | efficacy [1] [%] | AC50 [2] | AC50 [3] | AC50 [4] | outcome [2] | outcome [3] | outcome [4] | outcome [5]
1 | CC(NCCC(c1ccccc1)c1ccccc1)c1ccccc1 (stereo unspecified) | -189 | 2 µM (active) | 2.51 µM (active) | 2.51 µM (active) |  |  |  | 
2 | CN1C[C@H](C(=O)N[C@]2(C)O[C@@]3(O)[C@@H]4CCCN4C(=O)[C@H](Cc4ccccc4)N3C2=O)C[C@@H]2c3cccc4[nH]cc(c34)C[C@H]21 | 95.4 | 28.2 µM (active) | 17.8 µM (active) | 17.8 µM (active) |  |  |  | 
3 | Cc1oc(-c2ccccc2)nc1CCC(=O)c1ccc(CC2SC(=O)NC2=O)cc1 (stereo unspecified) | 43.2 |  |  |  | inactive | inactive | inactive | 
4 | CN1CCC(=C2c3ccccc3CCc3sccc32)CC1 | 69.4 | 8.91 µM (active) | 8.91 µM (active) | 8.91 µM (active) |  |  |  | 
5 | CCOC(=O)[C@H](CCc1ccccc1)N[C@H]1CCc2ccccc2N(CC(=O)O)C1=O | 88 | 3.98 µM (active) | 3.98 µM (active) | 3.98 µM (active) |  |  |  | 
6 | CCOC(=O)N1CCC(Nc2ccc(Cl)cc2N)CC1 | 119 | 39.8 µM (active) |  | 39.8 µM (active) |  | inactive |  | 
7 | CN1CCC(=C2c3ccccc3Sc3ccccc32)CC1 | 61.5 | 8.91 µM (active) | 5.01 µM (active) | 5.01 µM (active) |  |  |  | 
8 | C[C@@H]1CN(CCCn2c3ccccc3c3ccccc32)C[C@H](C)N1 | -134 | 3.16 µM (active) | 3.16 µM (active) | 3.16 µM (active) |  |  |  | 
9 | COc1ccc(CCN2CCC(Nc3nc4ccccc4n3Cc3ccc(F)cc3)CC2)cc1 | -220 | 5.01 µM (active) | 2.82 µM (active) | 2.82 µM (active) |  |  |  | 
10 | CCC(CN)=C(c1ccccc1)c1ccccc1 | 124 | 17.8 µM (active) | 17.8 µM (active) | 17.8 µM (active) |  |  |  | 
11 | O=c1c(-c2ccccc2)c1-c1ccccc1 | 22 | 39.8 µM (active) | 39.8 µM (active) | 39.8 µM (active) |  |  |  | 
12 | CN(C)CC/C=C1\c2ccccc2Sc2ccc(Cl)cc21 | -98.3 | 3.16 µM (active) | 3.16 µM (active) | 3.16 µM (active) |  |  |  | 
13 | NCc1ccccc1Sc1ccccc1CO | 118 | 39.8 µM (active) | 20 µM (active) | 20 µM (active) |  |  |  | 
14 | CN1CCCC(n2nc(Cc3ccc(Cl)cc3)c3ccccc3c2=O)CC1 (stereo unspecified) | 78.3 | 3.16 µM (active) | 3.16 µM (active) | 3.16 µM (active) |  |  |  | 
15 | Cc1nc2sccn2c(=O)c1CCN1CCC(=C(c2ccc(F)cc2)c2ccc(F)cc2)CC1 | 82.1 | 17.8 µM (active) | 15.8 µM (active) | 15.8 µM (active) |  |  |  | 
16 | O=C(CCCN1CCC(O)(c2ccc(Br)cc2)CC1)c1ccc(F)cc1 | 36.8 | 7.94 µM (active) | 5.62 µM (active) | 5.62 µM (active) |  |  |  | 
17 | CN1CCC(=C2c3ccccc3CC(=O)c3sccc32)CC1 | 93.4 | 31.6 µM (active) | 28.2 µM (active) | 28.2 µM (active) |  |  |  | 
18 | CCc1cccc(N(C)C(N)=Nc2cccc3ccccc23)c1 | 108 | 20 µM (active) | 14.1 µM (active) | 14.1 µM (active) |  |  |  | 
19 | O=C(CCN1CCN2CCCC2C1)N1c2ccccc2Sc2ccc(Cl)cc21 (stereo unspecified) | 163 | 11.2 µM (active) | 10 µM (active) | 10 µM (active) |  |  |  | 

Row | SMILES | efficacy [1] [%] | AC50 [2] | AC50 [3] | AC50 [4] | outcome [2] | outcome [3] | outcome [4] | outcome [5]
20 | Cc1cc(C(C)(C)C)c(O)c(C)c1CC1=NCCN1 | 52 | 39.8 µM (active) |  | 39.8 µM (active) |  | inactive |  | 
21 | O[C@@H](COc1cccc2ncccc12)CN1CCN(C2c3ccccc3[C@@H]3[C@H](c4ccccc42)C3(F)F)CC1 (stereo partly specified) | 34.8 | 10 µM (active) | 10 µM (active) | 10 µM (active) |  |  |  | 
22 | NC1(c2ccc(-c3nc4ccn5c(=O)[nH]nc5c4cc3-c3ccccc3)cc2)CCC1 | 104 | 2.82 µM (active) | 2.51 µM (active) | 2.51 µM (active) |  |  |  | 
23 | O=c1[nH]c2ccccc2n1CCCN1CCN(C(c2ccccc2)c2ccccc2)CC1 | -120 | 12.6 µM (active) | 3.98 µM (active) | 3.98 µM (active) |  |  |  | 
24 | O=C(c1ccc(F)cc1)C1CCN(CCn2c(=S)[nH]c3ccccc3c2=O)CC1 | 48.9 | 35.5 µM (active) | 17.8 µM (active) | 17.8 µM (active) |  |  |  | 
25 | O=C(NC1CCN(CCc2c[nH]c3ccccc23)CC1)c1ccccc1 | 90.8 | 25.1 µM (active) | 35.5 µM (active) | 35.5 µM (active) |  |  |  | 
26 | CC(=O)O[C@]1(C(C)=O)CC[C@H]2[C@@H]3C=C(Cl)C4=CC(=O)CC[C@]4(C)[C@H]3CC[C@@]21C | 83.2 | 28.2 µM (active) | 28.2 µM (active) | 28.2 µM (active) |  |  |  | 
27 | CCOC(=O)C1=C(C)NC(C)=C(C(=O)OCC)C1c1ccccc1/C=C/C(=O)OC(C)(C)C | 50 |  |  |  | inactive | inactive | inactive | 
28 | CN(C)[C@@H]1C(=O)C(C(=O)NCN2CCCC2)=C(O)[C@@]2(O)C(=O)C3=C(O)c4c(O)cccc4[C@@](C)(O)C3C[C@@H]12 (stereo partly specified) | 145 | 11.2 µM (active) | 11.2 µM (active) | 11.2 µM (active) |  |  |  | 
29 | COc1cc(C(=O)OCCCN2CCCN(CCCOC(=O)c3cc(OC)c(OC)c(OC)c3)CC2)cc(OC)c1OC | 89.6 | 17.8 µM (active) | 12.6 µM (active) | 12.6 µM (active) |  |  |  | 
30 | CN1CCC(Nc2ncc3ncnc(Nc4ccc(F)c(Cl)c4)c3n2)CC1 | 97.2 |  |  |  | inactive | inactive | inactive | 
31 | Cc1nc(C2CCCCC2)c(-c2ccc(S(N)(=O)=O)c(F)c2)o1 | 44.4 | 39.8 µM (active) | 31.6 µM (active) | 31.6 µM (active) |  |  |  | 
32 | CC(CC1c2ccccc2CCc2ccccc21)CN(C)C (stereo unspecified) | 28.4 | 6.31 µM (active) | 3.98 µM (active) | 3.98 µM (active) |  |  |  | 
33 | OCc1cc(C(O)CNCCCCCCOCCCCc2ccccc2)ccc1O (stereo unspecified) | 98.5 | 7.94 µM (active) | 7.08 µM (active) | 7.08 µM (active) |  |  |  | 
34 | C[C@H]1O[C@@H](O[C@H]2CC[C@@]3(C)[C@H](CC[C@@H]4[C@@H]3C[C@@H](O)[C@]3(C)[C@@H](C5=CC(=O)OC5)CC[C@]43O)C2)C[C@H](O)[C@@H]1O[C@H]1C[C@H](O)[C@H](O[C@H]2C[C@H](O)[C@H](O[C@@H]3O[C@H](CO)[C@@H](O)[C@H](O)[C@H]3O)[C@@H](C)O2)[C@@H](C)O1 | -58.9 | 1.58 µM (active) | 0.891 µM (active) | 0.891 µM (active) |  |  |  | 
35 | CC1=C(C)C(=O)C(C(CCCCCC(=O)O)c2ccccc2)=C(C)C1=O (stereo unspecified) | 61.1 |  |  |  | inactive | inactive | inactive | 
36 | O=C(Nc1ccccc1)OCC(CN1CCCCC1)OC(=O)Nc1ccccc1 (stereo unspecified) | 31.7 | 10 µM (active) | 10 µM (active) | 10 µM (active) |  |  |  | 
37 | CN1CCCC(CC2c3ccccc3Sc3ccccc32)C1 (stereo unspecified) | -153 | 5.62 µM (active) | 3.16 µM (active) | 3.16 µM (active) |  |  |  | 
38 | Clc1ccc2c(c1)CCc1cccnc1C2=C1CCNCC1 | 49.7 | 7.08 µM (active) | 7.94 µM (active) | 7.94 µM (active) |  |  |  | 

Row | SMILES | efficacy [1] [%] | AC50 [2] | AC50 [3] | AC50 [4] | outcome [2] | outcome [3] | outcome [4] | outcome [5]
39 | CN1CCCN(C(c2ccccc2)c2ccc(Cl)cc2)CC1 (stereo unspecified) | 53.7 | 3.16 µM (active) | 3.16 µM (active) | 3.16 µM (active) |  |  |  | 
40 | Cc1ccc2c(c1)c1c3n2CCNC3CCC1 (stereo unspecified) | 68.3 | 28.2 µM (active) | 28.2 µM (active) | 28.2 µM (active) |  |  |  | 
41 | N/C(=N\N=C\c1ccc(Cl)cc1)N/N=C/c1ccc(Cl)cc1 | -188 | 39.8 µM (active) |  | 39.8 µM (active) |  | inactive |  | 
42 | CCN(CC)CCOc1ccc(Cc2ccccc2)cc1 | 70.7 | 7.94 µM (active) | 3.55 µM (active) | 3.55 µM (active) |  |  |  | 
43 | C[C@]1(Cn2ccnn2)[C@H](C(=O)O)N2C(=O)C[C@H]2S1(=O)=O | -31 | 0.282 µM (active) | 0.316 µM (active) | 0.316 µM (active) |  |  |  | 
44 | CCCCC[C@H](O)C=C[C@H]1[C@H](O)CC(=O)[C@H]1CC=CCCCC(=O)O | 75.7 | 8.91 µM (active) | 7.08 µM (active) | 7.08 µM (active) |  |  |  | 
45 | CCCCN(CCCC)CC(O)c1cc(Cl)cc2c1-c1ccc(Cl)cc1/C2=C/c1ccc(Cl)cc1 (stereo unspecified) | 120 | 39.8 µM (active) | 39.8 µM (active) | 39.8 µM (active) |  |  |  | 
46 | CCC(C(=O)OCCN1CCOC(c2ccccc2)C1C)c1ccccc1 (stereo unspecified) | 88.5 | 22.4 µM (active) | 28.2 µM (active) | 28.2 µM (active) |  |  |  | 
47 | CN1CCN(CCC(=O)N2c3ccccc3Sc3ccc(C(F)(F)F)cc32)CC1 | 68.9 | 4.47 µM (active) | 2.82 µM (active) | 2.82 µM (active) |  |  |  | 
48 | CO[C@@H]1[C@@H](O[C@@H]2O[C@H](C)[C@@H](O[C@H]3C[C@@](C)(O)[C@@H](O)[C@H](C)O3)[C@H](N(C)C)[C@H]2O)[C@@H](CC=O)C[C@@H](C)[C@@H](O[C@@H]2CC[C@H](N(C)C)[C@@H](C)O2)/C=C/C=C/C[C@@H](C)OC(=O)C[C@H]1OC(C)=O | 64.5 | 3.16 µM (active) | 3.55 µM (active) | 3.55 µM (active) |  |  |  | 
49 | CN(C)CCN(Cc1ccc(Cl)cc1)c1ccccn1 | 58.3 | 17.8 µM (active) | 14.1 µM (active) | 14.1 µM (active) |  |  |  | 
50 | CN(C)CCCN1c2ccccc2Sc2ccccc21 | 62.9 | 5.62 µM (active) | 5.01 µM (active) | 5.01 µM (active) |  |  |  | 
51 | CN(C)c1ccc(C(=C2C=CC(=[N+](C)C)C=C2)c2ccccc2)cc1 | -236 | 0.891 µM (active) | 0.708 µM (active) | 0.708 µM (active) |  |  |  | 
52 | C=C1c2cccc(O)c2C(O)=C2C(=O)[C@]3(O)C(O)=C(C(N)=O)C(=O)[C@@H](N(C)C)[C@@H]3[C@@H](O)[C@H]12 | 38.3 | 7.08 µM (active) | 6.31 µM (active) | 6.31 µM (active) |  |  |  | 
53 | COc1ccc2c(c1)c(CC(=O)O)c(C)n2C(=O)c1ccc(Cl)cc1 | 67.4 |  |  |  | inactive | inactive | inactive | 
54 | COc1ccc(/C=C/C(=O)c2ccc(OC)cc2OC)cc1 | 38.6 | 39.8 µM (active) |  | 39.8 µM (active) |  | inactive |  | 
55 | COC(=O)Nc1nc2ccc(Sc3ccccc3)cc2[nH]1 | 73.8 |  | 4.47 µM (active) | 4.47 µM (active) | inactive |  |  | inactive
56 | CN(C(=O)CCCOc1ccc2[nH]c(=O)ccc2c1)C1CCCCC1 | 72.6 |  |  |  | inactive | inactive | inactive | inactive
